Measurements reported in PubChem BioAssay (NCI).
About 83,000 compounds went through this panel and 20% of them were active in at least one assay; those are over-represented in the sample as a whole.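 Treatment: one concentration, 48 hours, 96-well format. Scoring: percent growth, with anything below 10 considered active.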 Activity calls are given as the source filed them.

What was measured:
Experiment in all cases: NCI-60 one-dose screen, 48 h (100 = growth as untreated, 0 = no growth, -100 = all killed)
Settings in all cases: 10 µM unless noted
SR leukemia = system: SR leukemia
RPMI-8226 leukemia = system: RPMI-8226 leukemia
OVCAR-8 ovarian = system: OVCAR-8 ovarian
OVCAR-4 ovarian = system: OVCAR-4 ovarian
SK-OV-3 ovarian = system: SK-OV-3 ovarian
IGROV1 ovarian = system: IGROV1 ovarian
OVCAR-3 ovarian = system: OVCAR-3 ovarian
HS 578T breast = system: HS 578T breast
NCI/ADR-RES ovarian = system: NCI/ADR-RES ovarian
OVCAR-5 ovarian = system: OVCAR-5 ovarian

Measured: growth

O=C(Nc1ccccc1Cl)c1ccc(NC2=C(Cl)C(=O)N(C3CCCCC3)C2=O)cc1
inactive: RPMI-8226 leukemia 23.6% [30 µM] | OVCAR-8 ovarian 28.9% [30 µM] | OVCAR-4 ovarian 68.9% [30 µM] | SK-OV-3 ovarian 109% [30 µM] | IGROV1 ovarian 78.2% [30 µM] | OVCAR-3 ovarian 15.9% [30 µM] | NCI/ADR-RES ovarian 78.4% [30 µM]
active: SR leukemia -22.2% [30 µM] | HS 578T breast -0.344% [30 µM]

CCCCN1CCCn2c1nc1c2c(=O)n(CCC)c(=O)n1CCC
inactive: SR leukemia 67.1% | RPMI-8226 leukemia 110% | OVCAR-8 ovarian 102% | OVCAR-4 ovarian 101% | SK-OV-3 ovarian 101% | IGROV1 ovarian 110% | OVCAR-3 ovarian 94.8% | HS 578T breast 96.4% | NCI/ADR-RES ovarian 99.8%

COc1ccc(S(=O)(=O)N2CCCCCC2)cc1NC(=O)c1[nH]c(C)c2c1CCCCC2=O
inactive: SR leukemia 35.6% | RPMI-8226 leukemia 10.7% | OVCAR-8 ovarian 28.5% | OVCAR-5 ovarian 50.5% | SK-OV-3 ovarian 14.1% | IGROV1 ovarian 24.2% | OVCAR-3 ovarian 30.4% | HS 578T breast 17.5% | NCI/ADR-RES ovarian 29.2%

CCCCCC(=O)Oc1ccc(/C(=C(\C)c2ccc(OC)cc2)c2ccc(OCCN3CCCCC3)cc2)cc1
inactive: OVCAR-8 ovarian 74.3% | OVCAR-4 ovarian 54.5% | SK-OV-3 ovarian 68.2% | IGROV1 ovarian 79% | OVCAR-3 ovarian 74.9% | HS 578T breast 64.9% | NCI/ADR-RES ovarian 71.2%
active: SR leukemia -2% | RPMI-8226 leukemia 9.96%

COc1ccc(-c2nn(-c3ccc(Cl)cc3)cc2-c2nc3ccccc3[nH]2)cc1
inactive: SR leukemia 80.3% | RPMI-8226 leukemia 93.9% | OVCAR-8 ovarian 105% | OVCAR-5 ovarian 110% | SK-OV-3 ovarian 101% | IGROV1 ovarian 71.4% | OVCAR-3 ovarian 94% | HS 578T breast 93% | NCI/ADR-RES ovarian 102%

O=c1ccccc(-c2ccc(-c3ccco3)cc2)c1O
active: RPMI-8226 leukemia 8.75%
inactive: SR leukemia 10% | OVCAR-8 ovarian 12.7% | OVCAR-4 ovarian 23.7% | SK-OV-3 ovarian 18.2% | IGROV1 ovarian 12.9% | OVCAR-3 ovarian 28.8% | HS 578T breast 59.3% | NCI/ADR-RES ovarian 12%

COc1cc(-c2nn(-c3ccc(C(=O)O)cc3)cc2C(=O)O)ccc1O
inactive: SR leukemia 32.9% | RPMI-8226 leukemia 88.2% | OVCAR-8 ovarian 73.2% | OVCAR-4 ovarian 83.8% | SK-OV-3 ovarian 74.3% | IGROV1 ovarian 81% | OVCAR-3 ovarian 42.8% | HS 578T breast 76.5% | NCI/ADR-RES ovarian 29.7%

NC1=C(Cl)C(=O)c2ccc(S(N)(=O)=O)cc2C1=O
active: SR leukemia 2.63% | RPMI-8226 leukemia -0.705% | OVCAR-8 ovarian -53.9% | OVCAR-5 ovarian -87.7% | SK-OV-3 ovarian -45.3% | IGROV1 ovarian -85.5% | OVCAR-3 ovarian -95.5% | HS 578T breast -21% | NCI/ADR-RES ovarian -30.7%

CCOc1ccc(-n2nc(C(=O)Nc3cc(OC)c(OC)c(OC)c3)nc2-c2cc(OC)c(OC)c(OC)c2)cc1
inactive: SR leukemia 40.7% | RPMI-8226 leukemia 55.7% | OVCAR-8 ovarian 74% | OVCAR-4 ovarian 68.1% | SK-OV-3 ovarian 99.7% | IGROV1 ovarian 90.8% | OVCAR-3 ovarian 86.9% | HS 578T breast 65.6% | NCI/ADR-RES ovarian 85.8%

COc1ccc(CN2c3ccccc3Sc3ccccc32)c(C(F)(F)F)c1
active: OVCAR-3 ovarian 5.59%
inactive: SR leukemia 12.1% | RPMI-8226 leukemia 28.8% | OVCAR-8 ovarian 31.1% | OVCAR-4 ovarian 44.2% | SK-OV-3 ovarian 17.8% | IGROV1 ovarian 43.4% | HS 578T breast 22.8% | NCI/ADR-RES ovarian 22.7%

CC(O)CN1CC(O)=C(c2nc3ccccc3s2)C1=N (stereo unspecified)
inactive: SR leukemia 93.1% | RPMI-8226 leukemia 101% | OVCAR-8 ovarian 116% | OVCAR-4 ovarian 106% | SK-OV-3 ovarian 113% | IGROV1 ovarian 99% | OVCAR-3 ovarian 117% | HS 578T breast 104% | NCI/ADR-RES ovarian 85.1%

COc1cc2c(cc1O)CC[C@@H]1[C@@H]2CC[C@]2(C)[C@@H](OCCCN(C)C)CC[C@@H]12
active: SR leukemia -36.2% | RPMI-8226 leukemia -32.9% | OVCAR-8 ovarian -34.2% | OVCAR-4 ovarian -15% | SK-OV-3 ovarian -59.1% | IGROV1 ovarian -35.2% | OVCAR-3 ovarian -55.5% | HS 578T breast -38.2% | NCI/ADR-RES ovarian -23.4%

O=C1C=CC(=O)N1c1ccc2c(c1)Cc1cc(F)ccc1-2
inactive: SR leukemia 70.6% | RPMI-8226 leukemia 28.2% | OVCAR-8 ovarian 99.4% | OVCAR-5 ovarian 93.5% | SK-OV-3 ovarian 103% | IGROV1 ovarian 94% | OVCAR-3 ovarian 115% | HS 578T breast 97.8% | NCI/ADR-RES ovarian 105%

COC(=O)c1ccc(Cn2cnc3c(N)ncnc32)cc1
inactive: SR leukemia 104% | RPMI-8226 leukemia 104% | OVCAR-8 ovarian 112% | OVCAR-5 ovarian 115% | SK-OV-3 ovarian 107% | IGROV1 ovarian 126% | OVCAR-3 ovarian 118% | HS 578T breast 95.4% | NCI/ADR-RES ovarian 110%

COc1ccc(NC(=O)c2ccc(/C=C/C(=O)c3ncc[nH]3)cc2)cc1
inactive: SR leukemia 13.4% | RPMI-8226 leukemia 16.7% | OVCAR-5 ovarian 107% | OVCAR-4 ovarian 82.5% | SK-OV-3 ovarian 96.9% | IGROV1 ovarian 78% | OVCAR-3 ovarian 31.1% | HS 578T breast 94.7% | NCI/ADR-RES ovarian 77.4%

CCCCn1cnc2c(Sc3c([N+](=O)[O-])ncn3C)nc(N)nc21
inactive: SR leukemia 56.1% | RPMI-8226 leukemia 52.3% | OVCAR-5 ovarian 97.6% | OVCAR-4 ovarian 89.9% | SK-OV-3 ovarian 101% | IGROV1 ovarian 89.3% | OVCAR-3 ovarian 103% | HS 578T breast 101% | NCI/ADR-RES ovarian 109%

O=C1Nc2cc(-c3ccc(O)cc3)ccc2/C1=C/c1ccc[nH]1
inactive: OVCAR-8 ovarian 12.3% | OVCAR-5 ovarian 19% | OVCAR-4 ovarian 26.3% | IGROV1 ovarian 13% | HS 578T breast 18.1%
active: SR leukemia 5.01% | SK-OV-3 ovarian 8.32% | OVCAR-3 ovarian 4.63% | NCI/ADR-RES ovarian -1.85%

CN1CCN(c2ccc3nc(-c4ccc(OCCCCN5CCN(CCCCN6C(=O)c7cccc8cccc(c78)C6=O)CC5)cc4)[nH]c3c2)CC1
inactive: RPMI-8226 leukemia 26.3% | OVCAR-8 ovarian 22.6% | SK-OV-3 ovarian 89.3% | IGROV1 ovarian 58.5% | OVCAR-3 ovarian 76.1% | HS 578T breast 35.2% | NCI/ADR-RES ovarian 69.6%
active: SR leukemia -68.4%

COc1ccc(-c2nc3cc(C(=O)Nc4cc(OC)c(OC)c(OC)c4)ccc3n2C2CCCCC2)cc1
inactive: SR leukemia 57.5% | RPMI-8226 leukemia 91.7% | OVCAR-5 ovarian 98.1% | OVCAR-4 ovarian 109% | SK-OV-3 ovarian 104% | IGROV1 ovarian 96.5% | OVCAR-3 ovarian 101% | HS 578T breast 81.9% | NCI/ADR-RES ovarian 98.3%

CC(=O)O[C@H]1C(=O)[C@@]2(C)[C@H]([C@H](OC(=O)c3ccccc3)[C@]3(O)C[C@H](OC(=O)[C@H](OC(=O)CCC(=O)OC4CCC(S/N=C(N)/N=C(\N)N(C)C)CC4)[C@@H](NC(=O)c4ccccc4)c4ccccc4)C(C)=C1C3(C)C)[C@]1(OC(C)=O)CO[C@@H]1C[C@@H]2O (stereo partly specified)
inactive: SR leukemia 11.3% | RPMI-8226 leukemia 14% | OVCAR-5 ovarian 39.5% | OVCAR-4 ovarian 40.3% | SK-OV-3 ovarian 28.4% | IGROV1 ovarian 43.1% | OVCAR-3 ovarian 10.2% | NCI/ADR-RES ovarian 44.5%
active: HS 578T breast -9.33%

COc1ccc(N=Nc2nccs2)c(O)c1
inactive: SR leukemia 11.5% | RPMI-8226 leukemia 21.6% | OVCAR-5 ovarian 87.2% | OVCAR-4 ovarian 22.4% | SK-OV-3 ovarian 52.4% | IGROV1 ovarian 25% | OVCAR-3 ovarian 33.1% | HS 578T breast 85.3% | NCI/ADR-RES ovarian 14.4%

CN1CCN(Cc2ccc(NC(=O)c3cncc(C#Cc4cncn5ccnc45)c3)cc2C(F)(F)F)CC1
inactive: SR leukemia 40.8% | RPMI-8226 leukemia 54.9% | OVCAR-8 ovarian 68.8% | OVCAR-4 ovarian 48.5% | SK-OV-3 ovarian 88.9% | IGROV1 ovarian 20.4% | OVCAR-3 ovarian 83.8% | HS 578T breast 69.6% | NCI/ADR-RES ovarian 93.6%

c1ccc(-c2cc3n4c(-c5ccccc5)nn(-c5ccccc5)c4cnc-3n2)cc1
inactive: SR leukemia 113% | RPMI-8226 leukemia 84.5% | OVCAR-8 ovarian 58.1% | OVCAR-4 ovarian 43.5% | SK-OV-3 ovarian 63.8% | OVCAR-3 ovarian 60.3% | HS 578T breast 31.6% | NCI/ADR-RES ovarian 84.4%

N#CN1CC[C@H](C(=O)Nc2cc3cc(C(N)=O)ccc3cn2)C1
active: SR leukemia 0.903% | RPMI-8226 leukemia 8.19% | OVCAR-8 ovarian 1.62% | SK-OV-3 ovarian -10.2% | OVCAR-3 ovarian -14.4% | HS 578T breast -0.591% | NCI/ADR-RES ovarian 1.36%
inactive: IGROV1 ovarian 15.7%

CCOc1cc2c(cc1OCC)C(c1cc(OC)c(O)cc1Cl)NCC2 (stereo unspecified)
inactive: SR leukemia 98.7% | RPMI-8226 leukemia 94% | OVCAR-5 ovarian 85.9% | OVCAR-4 ovarian 89.2% | SK-OV-3 ovarian 103% | IGROV1 ovarian 90.5% | OVCAR-3 ovarian 98.6% | HS 578T breast 106%

Cc1cc(N2CCCCCC2)nc(NC2CCCC(Nc3ccnc4cc(Cl)ccc34)C2)n1 (stereo unspecified)
active: SR leukemia -65.8% | RPMI-8226 leukemia -57% | OVCAR-4 ovarian -63.9% | SK-OV-3 ovarian -82.8% | IGROV1 ovarian -47.1% | OVCAR-3 ovarian -78.6% | HS 578T breast -51.3% | NCI/ADR-RES ovarian -72.2%

COC(=O)[C@@H]1CCCN1C(=O)[C@@H]1CCCN1C(=O)[C@H](Cc1ccccc1)NC(=S)Nc1cc(C(F)(F)F)cc(C(F)(F)F)c1
inactive: SR leukemia 80.9% | RPMI-8226 leukemia 43.9% | OVCAR-5 ovarian 88.4% | OVCAR-4 ovarian 77.9% | SK-OV-3 ovarian 98.1% | IGROV1 ovarian 108% | OVCAR-3 ovarian 24.6% | HS 578T breast 83.7% | NCI/ADR-RES ovarian 67.4%

O=C1c2ccccc2C(=O)c2c1ccc1[nH]c(-c3cccs3)nc21
inactive: SR leukemia 37.4% | RPMI-8226 leukemia 63.7% | OVCAR-5 ovarian 88.5% | OVCAR-4 ovarian 102% | SK-OV-3 ovarian 107% | IGROV1 ovarian 89.7% | OVCAR-3 ovarian 82.8% | HS 578T breast 99.2% | NCI/ADR-RES ovarian 78.7%

CN(C)C(=S)N=Nc1c(O)[nH]c2ccccc12
inactive: OVCAR-5 ovarian 35.3% | OVCAR-4 ovarian 14.9% | SK-OV-3 ovarian 18.8% | HS 578T breast 13.4%
active: SR leukemia -17.8% | OVCAR-8 ovarian -24.1% | IGROV1 ovarian -58.9% | OVCAR-3 ovarian 3.86% | NCI/ADR-RES ovarian -11.6%
